# Screening data deposited in PubChem BioAssay by The Scripps Research Institute Molecular Screening Center.
# Only some compounds are listed: those with a hit (about 3.5% of all), similar ones and a draw of the others.
# TEAD-YAP inh = TEAD-YAP interaction inhibition | HEK-TIYL cells, TEAD-Gal4/YAP UAS-luciferase luminescence | inhibition, % at 9.12 µM | hit rate 1.4% among 640,000 | AID 1259422; in the data active = inhibition above about 32%;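 also: 0% = median of test compound wells and 100% = reference inhibitor wells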
# MITF inh = human MITF inhibition, primary screen | inhibition, % at 2.6 µM | O75030 | hit rate 0.91% among 650,000 | AlphaScreen MITF homodimerization, bead proximity signal; in the data active = inhibition above about 50%;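 also: 0% = vehicle wells with protein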
# GPR151 activ = activators of human GPR151. PathHunter beta-arrestin GPR151 cells, luminescence. hit rate 1% among 650,000. Q8TDV0. activation, % at 11.2 µM; in the data active = activation above about 4.9%;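 also: 0% = median of compound wells and 100% = cells with positive control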
# FBW7 activator = activators of human E3 ligase FBW7; Q969H0; AlphaScreen FBW7–phospho-cyclin E peptide binding, activator screen; normalized activity (activation), % at 26.1 µM; hit rate 0.13% among 650,000; AID 1259310; in the data active = normalized activity above about 1.9%;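 also: purified mutant Fbw7 with reduced substrate affinity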
# Target sequence (Q969H0 whole entry, looked up): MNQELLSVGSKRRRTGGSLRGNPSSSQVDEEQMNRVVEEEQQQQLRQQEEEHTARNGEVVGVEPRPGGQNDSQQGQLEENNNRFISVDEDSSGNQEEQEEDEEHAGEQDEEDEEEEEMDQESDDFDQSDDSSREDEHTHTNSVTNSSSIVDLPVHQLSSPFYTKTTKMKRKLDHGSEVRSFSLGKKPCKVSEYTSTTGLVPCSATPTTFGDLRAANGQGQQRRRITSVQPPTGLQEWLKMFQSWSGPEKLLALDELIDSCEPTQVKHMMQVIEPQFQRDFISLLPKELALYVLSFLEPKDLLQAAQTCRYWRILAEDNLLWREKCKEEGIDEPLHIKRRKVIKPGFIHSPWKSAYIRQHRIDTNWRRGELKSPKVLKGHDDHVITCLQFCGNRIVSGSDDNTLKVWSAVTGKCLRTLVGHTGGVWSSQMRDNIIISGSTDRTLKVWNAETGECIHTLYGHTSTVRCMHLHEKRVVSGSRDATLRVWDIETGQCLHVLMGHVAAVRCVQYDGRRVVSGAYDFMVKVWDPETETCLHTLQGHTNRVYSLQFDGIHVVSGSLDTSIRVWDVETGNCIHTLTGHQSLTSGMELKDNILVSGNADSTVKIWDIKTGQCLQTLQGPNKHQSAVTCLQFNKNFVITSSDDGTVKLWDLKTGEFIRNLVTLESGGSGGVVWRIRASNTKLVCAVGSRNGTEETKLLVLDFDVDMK
# GPR151 confirm = confirmation of human GPR151 activators | shares compounds with GPR151 activ | GPR151 PathHunter beta-arrestin cells, luminescence, 90 min; % of EA-reagent control over plate median | activation, % at 11.2 µM | 6,700 tested, under 10 active;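 active = mean percent activation across replicates above the confirmation screen cutoff of 4.91%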
# GPR119 counter = GPR119 activation, counter-screen for GPR151 activators; shares compounds with GPR151 activ; GPR119 PathHunter beta-arrestin cells, luminescence, 90 min; 0 = compound-well median, 100 = enzyme-acceptor control; activation, % at 11.2 µM; hit rate 0.3% among 6,700; AID 1508611;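 active = mean percent activation in the counterscreen above 29.09%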;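 also: counterscreen on off-target GPR119 to flag nonselective hits from the GPR151 activator screen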
# * hit, by the source's call; . = no result shown.
SMILES,TEAD-YAP inh,MITF inh,GPR151 activ,FBW7 activator,GPR151 confirm,GPR119 counter
O=C(COC(=O)c1ccc([N+](=O)[O-])o1)Nc1cccc(C(F)(F)F)c1,3.8,-1.1,0.2,-0.1,.,.
CCC[C@@H]1NC(=O)[C@H]2CN(C(=O)c3ccccc3)CCN2C1=O,-13.8,8.1,-1.1,-0.2,.,.
Cc1cc(C)c2nc(SCC(N)=O)c(C#N)cc2c1,-3.1,10.6,0.9,0.1,.,.
Brc1ccc2ncnc(Nc3cccc4ccccc34)c2c1,3.8,9.0,11.3*,0.0,0.6,-11.6
Cc1oc(-c2ccc(Cl)cc2)nc1CS(=O)CC(=O)NC(C)c1ccccc1 (stereo unspecified),-7.4,15.1,-1.2,1.2,.,.
CC(=O)c1cc(C)ccc1OC(=O)c1ccc([N+](=O)[O-])cc1,-0.6,7.7,6.4*,-0.1,0.8,-8.8
CCOC(=O)c1ccc(OCC2CO2)cc1 (stereo unspecified),-10.2,-2.3,1.2,0.0,.,.
Fc1cc(-c2nc(Nc3ccc(-c4cnco4)cc3)ncc2F)cc(N2CCOCC2)c1,1.9,9.3,0.9,0.6,.,.
O=c1[nH]c2nonc2nc1Nc1ccc(Cl)cc1,-5.2,-10.4,-0.4,0.0,.,.
COc1ccc(-n2nc(C(=O)NCC(=O)Nc3ccc4c(c3)OCCO4)c3ccccc3c2=O)cc1OC,24.1,-1.0,0.6,0.0,.,.
C=CCOc1ccc(/C=C2\C(=O)NC(C)=C2C(=O)OC)cc1,-3.1,6.1,5.2*,-0.2,1.3,19.0
O=C1CCCN1CCn1cnc2c(Nc3ccc4c(c3)OCO4)nc(N3CCN(Cc4ccc5c(c4)OCO5)CC3)nc21,7.5,7.6,5.1*,-0.2,-0.4,-6.9
Cc1ccc(C(=O)NC(=S)NCC(=O)c2ccccc2)cc1,-17.5,-8.1,2.7,0.0,.,.
CC(=O)Nc1ccc(NS(=O)(=O)c2ccc([N+](=O)[O-])cc2)cc1,8.2,13.2,17.5*,0.7,0.7,0.7
CCOc1cccc2sc(NC(=O)C3=COCCO3)nc12,-16.9,2.3,6.6*,-0.2,0.2,9.7
COc1ccc(/C=N/NC(=O)COc2ccc(C)cc2)cc1O,-6.2,7.2,0.1,-0.1,.,.
Cn1c(C(=O)Nc2ccc(Oc3ccccc3)cc2)cc2c(=O)n3ccccc3nc21,-3.5,4.4,5.9*,0.2,-0.2,4.8
O=C(CSc1nc2ncccc2[nH]1)Nc1ccc(F)c(Cl)c1,3.7,6.8,7.2*,-0.2,0.1,0.1
N#Cc1ccc(Oc2ccc(N3C(=O)c4c(Cl)c(Cl)c(Cl)c(Cl)c4C3=O)cc2)cc1,-4.7,1.7,-1.1,0.4,.,.
COc1cc(CN2CCCN(C)CC2)cc2c1OCO2,12.4,39.2,0.9,0.7,.,.
Cc1ccc(Cn2c(CN(C)Cc3ccccc3)nc3c2c(=O)n(C)c(=O)n3C)cc1,-5.2,-17.6,0.4,0.0,.,.
COCCC1CCCCN1C(=O)CC1(c2ccccc2Cl)CC(=O)N(C)C1=O (stereo unspecified),5.7,-7.8,-0.1,-0.1,.,.
COc1cccc2cc(-c3csc(NC(=O)CCC(=O)N4CCC(C(N)=O)CC4)n3)c(=O)oc12,-21.4,-8.4,5.2*,-0.1,-0.3,9.8
Cc1ccc(-n2c(SCC(=O)c3ccc(Br)cc3)nc3sc4c(c3c2=O)CC(C)(C)OC4)cc1,3.7,5.5,0.5,-0.1,.,.
COc1ccc(CCNC(=O)CN2N=C(c3ccc(C)cc3)CCC2=O)cc1OC,-7.1,-5.7,6.7*,0.0,0.8,-1.8
SMILES,TEAD-YAP inh,MITF inh,GPR151 activ,FBW7 activator,GPR151 confirm,GPR119 counter
O=C(COC(=O)c1cc(F)c(F)cc1Cl)Nc1ccc(F)cc1,-2.8,-0.8,-0.5,0.1,.,.
CCN(CC)C(=O)C1CCCN(c2nc(Nc3ccc(NC(C)=O)cc3)c3ncn(CCN4CCCC4=O)c3n2)C1 (stereo unspecified),-1.3,-5.1,6.4*,0.0,0.1,-8.2
COc1cccn2c(C(=O)N3CCC3)c(C(F)(F)F)nc12,17.3,8.0,6.2*,0.1,1.3,13.3
COc1ccc(CN2C[C@@H]3C[C@@H](c4ccc5nonc5c4)N4CCC[C@@]34C2=O)cc1,0.0,16.7,5.4*,0.0,-0.4,3.6
C=CCc1cc(C=C2C(=O)N(C)C(=S)N(C)C2=O)cc(OCC)c1OC,4.1,-17.2,0.1,-0.1,.,.
CC1=C(C#N)C(=O)N(C)C(=O)/C1=C/c1ccc(-c2ccccc2C(=O)O)o1,2.9,20.0,-0.5,-0.3,.,.
CN1CCN(Cc2ccc(C#CCCO)cc2)CC1CCO (stereo unspecified),-0.5,-9.6,5.0*,0.0,0.0,-0.5
CCC(C)c1ccccc1OCCON1C(=O)CCC1=O (stereo unspecified),7.6,-21.1,7.1*,-0.1,1.7,2.0
COc1ccccc1NS(=O)(=O)c1ccc(SC)cc1,2.1,4.0,6.3*,0.2,-0.6,0.1
CC(=O)N=c1nc(-c2ccccc2)n(-c2ccccc2)s1,-15.8,-11.2,6.9*,-0.1,-1.1,-10.0
COc1ccc(OC)c(NS(=O)(=O)c2ccc([N+](=O)[O-])cc2)c1,3.9,-3.6,-0.6,-0.2,.,.
Cn1ncc2c(NCCc3ccc(Cl)cc3Cl)ncnc21,28.1,1.3,5.0*,0.1,3.0,34.7*
O=C(CCc1nnc(-c2ccsc2)o1)N1CCc2sccc2C1,-10.4,12.9,5.4*,0.1,0.4,-5.4
COc1ccc(/C(N)=N/OC(=O)c2cc(Cl)ccc2OC)cc1,7.0,7.2,6.8*,0.0,0.2,-1.2
COc1ccc(-c2nn(-c3ccccc3)cc2C=O)c(N=[N+]=[N-])c1,0.0,3.8,2.4,0.1,.,.
COc1ccc(C[C@@H]2NC(=O)[C@H]3CN(C(=O)c4cc(Cl)cc(Cl)c4)CCN3C2=O)cc1,-0.7,10.7,7.4*,0.1,0.5,13.1
Cc1ccc(-c2nnc(N)s2)cc1,-8.2,-14.4,-2.1,0.0,.,.
CCc1cccc(C)c1NC(=O)CC1CCS(=O)(=O)C1 (stereo unspecified),-0.4,4.4,-0.3,0.1,.,.
CCOc1cc(/C=N/NC(=O)c2cc(-c3ccc(C)o3)[nH]n2)ccc1O,21.2,15.4,7.0*,0.1,-0.3,-7.9
N#Cc1ccc(OCCOCCn2cncn2)cc1,-0.1,17.9,0.1,0.1,.,.
Cc1ccc[n+](C(C)C(=O)c2ccccc2)c1 (stereo unspecified),1.4,10.1,-0.3,-0.1,.,.
Nc1cc2c(cc1C(=O)c1cccc(Br)c1)OCCO2,5.3,-2.2,5.4*,-0.1,0.2,2.6
Cc1nc(-c2c(C(F)(F)F)oc3c(C)c(C)ccc3c2=O)cs1,-10.8,-5.4,-0.7,0.0,.,.
N#C/C(=C\c1cc(Cl)cc(Cl)c1OCc1ccc(Cl)cc1Cl)c1nn(CCO)c(N)c1C#N,4.6,1.3,-0.9,-0.1,.,.
CC(C)[C@@H]1NC(=O)[C@H]2CN(C(=O)Oc3ccccc3)CCN2C1=O,-1.1,7.3,2.6,0.0,.,.
CCCOc1ccc(S(=O)(=O)Nc2c(C)cccc2C)cc1OCCC,-13.2,1.7,-1.8,-0.2,.,.
C=CCn1c(=S)[nH]c2cc(C(=O)NCc3ccccc3Cl)ccc2c1=O,6.0,16.6,-0.5,-0.1,.,.
